Source: PubChem BioAssay (NCI)
About 83,000 compounds went through this panel and 20% of them were active in at least one assay; those are over-represented in the sample as a whole.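 Method: cells in 96-well plates; compound added at one concentration; 48 h incubation; percent growth measured; values under 10 scored active.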 A number with no mark means an inactive call. The source made the active and inactive calls.

System: HCT-116 colon
Test: NCI-60 one-dose screen, 48 h (100 = growth as untreated, 0 = no growth, -100 = all killed)
Details: 10 µM unless noted
Description: Growth inhibition of the HCT-116 human tumor cell line is measured as a screen for anti-cancer activity. Cells are grown in 96 well plates and exposed to the test compound for 48 hours. Compounds are tested at a single concentration, which is 10^-5 M for most compounds. The reported endpoint is percent growth (GI% or GIPRCNT), where numbers from 0 - 100% represent growth inhibition, and numbers from -100% - 0 represent cell death. For example, a value of 40 represents 60% growth inhibition. A value of 0 means no net growth occurred over the course of the experiment. A value of -40 indicates 40% of cells at the beginning of the experiment died by the end of the experiment. A value of -100 means all cells are dead at the end of the experiment.
NCI-60 Human Tumor Cell Lines Screen was performed using the standard one-dose NCI protocol, which is described in more detail at https://dtp.cancer.gov/discovery_development/nci-60/default.htm.
Compounds with GIPRCNT values below 10 were considered active. Activity score was based on GIPRCNT using the following formula: […]
Score is 0 for GIPRCNT values of 100 or above, 50 for GIPRCNT values of 0, and 100 for GIPRCNT values of -100.

| SMILES | growth |
| --- | --- |
| COc1ccccc1CNCCCN1C(=O)c2ccc3c4c(ccc(c24)C1=O)C(=O)N(CCCNCCCCN)C3=O | -8.71% (active) |
| CCC1(C2CCCC2)NC(=O)NC1=O (stereo not given) | 99.3% |
| O=c1ssc(Cl)c1-c1ccccc1 | 93.5% |
| COc1cc(N2C(=O)c3nccnc3C2=O)cc(OC)c1OC | 103% |
| COc1cc(-c2n/c(=C\c3c(O)[nH]c4ccc(Cl)cc34)cc3c2=Nc2ccccc2-3)cc(OC)c1OC | -73.5% (active) |
| CCOC(CN=Cc1cc(C)c2[nH]c3ccccc3c2c1C)OCC | 94.4% |
| Cc1ccc(C(=NN=C(N)N)c2ccc(C)cc2)cc1 | 2.81% (active) |
| COC(=O)[C@]12CC[C@@H](C)[C@H](C)[C@@H]1C1=CC[C@@H]3[C@@]4(C)C(C=O)=C[C@@](C)(COS(C)(=O)=O)[C@@H]4C(=O)C[C@@]3(C)[C@]1(C)CC2 | 5.35% (active) |
| C=CCn1c(C)nc2cc(Nc3nc(Cl)nc4ccccc34)ccc21 | 91.5% |
| CCOC(=O)c1ccc(N2NC(=O)/C(=C/c3ccc([N+](=O)[O-])o3)C2=O)cc1 | 82.2% |
| FC(F)(F)c1cc(Nc2ccc3cc(OCCCN4CCOCC4)ccc3n2)ccc1Cl | 14.5% |
| COC1=CC(=O)C[C@@H](C)[C@]12Oc1c(Cl)c(OC)cc(OC)c1C2=O | 92.4% |
| COc1cc(OC)cc(C2CC(=O)Nc3c2c(C)nn3-c2nc3ccccc3[nH]2)c1 (stereo not given) | 0.333% (active) |
| O=C(Nc1ccccc1-c1nc2ccccc2c(=O)[nH]1)c1cc2ccccc2[nH]1 | 83.5% |
| Cn1cc(-c2csc(-c3cccc(F)c3)n2)c2cccnc21 | -79.7% [100 µM] (active) |
| COc1cccc(/C=C/C(=O)c2c(C)nc3ccccc3c2/C=C/c2ccc(C)cc2)c1OC | 8.38% (active) |
| COc1ccc2[nH]c(O)c(/C=c3/cc4c(c(-c5cc(OC)c(OC)c(OC)c5)n3)=Nc3ccccc3-4)c2c1 | 36.8% |
| Cc1cc(NCCCCNc2ccnc3cc(Cl)ccc23)nc(Nc2ccc(C(=O)N3CCCC3)cc2)n1 | 2.57% (active) |
| COc1ccc(N2CCN(c3nc(-c4cc(OC)c(OC)c(OC)c4)nc4ccccc34)CC2)cc1 | 70% |
| CCCCCCCCCCCCCCCCCCOc1ccc(CC(=O)OCC[N+]2(C)CCCC2)cc1 | 92% |

| SMILES | growth |
| --- | --- |
| Cc1cc(NCc2cc(Nc3ccnc4cc(Cl)ccc34)ccc2F)nc(N2CCSCC2)n1 | -29.1% (active) |
| COc1ccc2c(c1)C(=O)/C(=C/c1ccc(OCC(=O)Nc3nccs3)cc1)O2 | 15.6% |
| CCCCN(CCCC)CC(C)(C)C(O)c1ccc(OC)c2ccccc12 (stereo not given) | 3.51% (active) |
| Cc1cc(Cl)ccc1Nc1nc(C(F)(F)F)ccc1C(=O)N/N=C/c1ccc(N(C)C)cc1 | 19.4% |
| N/C(=N\c1nc2ccccc2s1)NC(=O)Nc1cccc(Cl)c1 | 16% |
| O=c1[nH]ccc2nc(N3CCC(O)CC3)nc(Nc3ccc(N4CCOCC4)cc3)c12 | 22.8% |
| O=C1OC(c2nc3ccccc3s2)=C/C1=C\c1ccc(O)cc1 | 99.8% |
| NS(=O)(=O)c1ccc(-n2nc(C(=O)N/N=C\c3ccc(F)cc3)cc2-c2ccc(Cl)cc2)cc1 | 98% |
| Cn1c(I)c(C#C[Si](C)(C)C)c(=O)n(C(=O)c2ccccc2)c1=O | -61.6% (active) |
| COc1cc(/C=N/Nc2ncc(-c3cc4cc5c(cc4o3)OCO5)s2)cc(OC)c1OC | 28.5% |
| O=S(=O)(NCCCNc1cc(-c2c(-c3cccc(O)c3)nc3sccn23)ccn1)c1cccc(Cl)c1 | 33.5% |
| COC(=O)CCC1=C(C)C2=NC1=CC1=NC(=CC3=NC(=Cc4[nH]c(/c(=C(/C)O)c4C)=C2)C(C(C)=O)=C3C)C(C)=C1CCC(=O)OC | 102% |
| COc1ccc(-c2nc(SC(C)C)nc(NNC(N)=S)c2C#N)cc1 | 75.1% |
| O=c1oc2ccccc2c(Cl)c1Cl | 32.5% |
| O=C(Nc1cccc2c(O)c(N=Nc3ccc(S(=O)(=O)Nc4nccs4)cc3)cc(N=Nc3ccc(S(=O)(=O)Nc4nccs4)cc3)c12)C(Cl)Cl | 71.8% |
| Fc1c[c-]c(-c2ccccn2)c(F)c1.[CH3-].[Pt+2].c1ccc(P(C[PH+](c2ccccc2)c2ccccc2)c2ccccc2)cc1 | -66% (active) |
| COc1cccc(-c2nn(-c3ccccc3)cc2-c2ccnc(NCCCNC(=O)c3ccc(F)cc3)c2)c1 | 13.1% |
| O=C1Nc2ccccc2/C1=C/c1cn(C(=O)c2ccc(Cl)cc2)c2ccccc12 | 91.6% |
| CCCCCCCCCCCCCCCCCCOc1ccccc1CC(=O)OCCC[N+](C)(C)C | 64% |
| CC(=O)OC1CCC2(C)C(=CC3C4CCC(=O)C4(C)CCC32)C1 (stereo not given) | 100% |
